Results as given in PubChem BioAssay (Tox21).
“And” between values parts separate entries of the source, which are not always exact repeats. Identical values can stand only once. Records with an inconclusive call do not appear. The source made the active and inactive calls. Unless noted, calls come from the whole dose curve; as a rule, active = well fitted curve in the direction sought with a large enough effect in the repeat runs; inconclusive = weak or mixed curves; inactive = no such curve, though single readings can be large; an effect the other way counts as inactive or inconclusive.

How the values were obtained:
[1] = target: Estrogen receptor beta (Homo sapiens) (UniProt Q92731); test: qHTS assay to identify small molecule agonists of the estrogen receptor beta (ER-beta) signaling pathway (AID 1259377; active = well fitted activation curve with a large enough effect in the signal ratio in the repeat runs, not every such curve was filed as active; the % refers to the signal ratio)
How it was run: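 Read-out: beta-lactamase FRET fluorescence. Cell line: ER-beta-UAS-bla HEK293T in 2% charcoal-stripped FBS. Exposure: 16 hr at 37C. Substrate step: 2 h at room temperature.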

[2] = target: Estrogen receptor beta (Homo sapiens) (UniProt Q92731); test: qHTS assay to identify small molecule antagonists of the estrogen receptor beta (ER-beta) signaling pathway (AID 1259378; active = well fitted inhibition curve with a large enough effect in the signal ratio in the repeat runs, not every such curve was filed as active; the % refers to the signal ratio)
How it was run: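 Antagonist mode: compounds added to beta-lactamase reporter HEK293T ER-beta-UAS cells stimulated with E2 (1nM final), 16 hr at 37C. LiveBLAzer B/G FRET substrate, 2 hours room temperature, fluorescence read-out.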

[3] = qHTS assay to identify small molecule agonists of the androgen receptor (AR) signaling pathway in the presence of an antagonist - cell viability counter screen (AID 1259379); note: nearly all actives have a fitted effect of over 25% in size; note: potency is the fitted concentration of half-maximal effect
How it was run: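 Cells: MDA-kb2 (MMTV-luc, AR and GR elements), 3,000/well, 5 hr settle. Added: nilutamide 3.0uM final, then compounds (15 conc.). Incubation: 16 hr, 37C, no CO2. Read-out: CellTiter-Fluor, 1 hr, fluorescence.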

[4] = qHTS assay to identify small molecule antagonists of the estrogen receptor beta (ER-beta) signaling pathway - cell viability counter screen (AID 1259382);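 note: HEK293T cells carrying ER-beta-UAS-bla reporter stimulated with estradiol; series mostly up to about 92 µM; nearly all actives have a fitted effect of over 55% in size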
How it was run: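 Cells: ER-beta-UAS-bla HEK293T, 2,000/well, 2% CS-FBS, 6 hr settle. Cpd + E2 (1nM final), 16 hr, 37C/5% CO2. Bla FRET substrate 2 hr RT, then CellTiter-Glo 30 min RT, luminescence.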

[5] = target: Estrogen receptor (Homo sapiens) (UniProt P03372); test: qHTS assay to identify small molecule agonists of the estrogen receptor alpha (ER-alpha) signaling pathway in the presence of an antagonist (AID 1259383; calls by dose curve; note: top concentration of the series differs between compounds; nearly all actives have a fitted effect of over 15% in size)
How it was run: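 VM7Luc4E2, endog. ER-alpha + 4×ERE-luc; charcoal-stripped FBS, phenol red-free, 5 d; 24hr plating; +10.0nM ICI-182,780 (final); cpds 15 conc, 22hr, 37C/5% CO2; ONE-Glo luminescence.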

[6] = target: Thyrotropin receptor (Homo sapiens) (UniProt P16473); test: qHTS assay to identify small molecule antagonists of the thyroid stimulating hormone receptor (TSHR) signaling pathway (AID 1259385; calls by dose curve; note: nearly all actives have a fitted effect of over 20% in size)
How it was run: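 Antagonist mode: compound-treated TSHR-expressing HEK293 cells were stimulated with 1.5 ng/mL TSH (final) in presence of Ro20-1724 for 30 min at RT. HTRF cAMP detection after 1 h; each compound tested at 15 concentrations, triplicate.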

[7] = target: Progesterone receptor (Homo sapiens) (UniProt P06401); test: qHTS assay to identify small molecule agonists of the progesterone receptor (PR) signaling pathway (AID 1346784; calls by dose curve; note: nearly all actives have a fitted effect of over 30% in size)
How it was run: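 Compounds were tested for PR agonism in HEK 293T cells bearing a beta-lactamase gene under UAS control. Treatment lasted 16 hr at 37C; signal came from fluorescence of a FRET substrate.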

[8] = target: Progesterone receptor (Homo sapiens) (UniProt P06401); test: qHTS assay to identify small molecule antagonists of the progesterone receptor (PR) signaling pathway (AID 1346795; active = well fitted inhibition curve with a large enough effect in the signal ratio in the repeat runs, not every such curve was filed as active; the % refers to the signal ratio)
How it was run: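 In HEK293T cells bearing the PR-UAS-bla reporter, compound effects on promegestone-driven (1 nM) beta-lactamase expression are assessed after 16 hr using a fluorescent FRET substrate incubated 2 hr at room temperature.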

[9] = qHTS assay to identify small molecule antagonists of the progesterone receptor (PR) signaling pathway - cell viability counter screen (AID 1346798); note: series mostly up to about 92 µM; nearly all actives have a fitted effect of over 50% in size
How it was run: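 Following a 4 hr attachment, PR-UAS-bla HEK293T cells in charcoal-stripped FBS medium were exposed to compounds with R5020 for 16 hr; CellTiter-Glo was added and luminescence read after 30 min at room temperature.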

[10] = qHTS assay to identify small molecule agonists of the progesterone receptor (PR) signaling pathway - cell viability counter screen (AID 1346799; calls by dose curve; note: nearly all actives have a fitted effect of over 45% in size)
How it was run: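 Here, 3,000 PR-UAS-bla HEK293T cells per well were treated with compounds for 16 hr after a 6 hr preincubation at 37C and 5% CO2; cell viability is the CellTiter-Glo luminescence signal.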

[11] = qHTS assay to identify small molecule antagonists of the TGF-beta/Smad signaling pathway - cell viability counter screen (AID 1346824); note: nearly all actives have a fitted effect of over 50% in size
How it was run: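 Cytotoxicity counter-screen run in the same wells as the beta-lactamase Smad reporter read: CellTiter-Glo luminescence after 30 min at room temperature. HEK 293T SBE-bla cells had 5 hr compound exposure at 37 C with TGF-beta1 (0.25 ng/mL stock).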

[12] = qHTS assay to identify small molecule agonists of the TGF-beta/Smad signaling pathway - cell viability counter screen (AID 1346829); note: top concentration of the series differs between compounds; nearly all actives have a fitted effect of over 45% in size
How it was run: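 In parallel with the Smad reporter read, viability of HEK 293T cells stably carrying SBE-bla is quantified by ATP luminescence following 5 hr compound treatment.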

[13] = qHTS assay to identify small molecule agonists of the TGF-beta/Smad signaling pathway (AID 1346859; active = well fitted activation curve with a large enough effect in the signal ratio in the repeat runs, not every such curve was filed as active; the % refers to the signal ratio; note: series mostly up to about 77 µM)
How it was run: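 Each well held 4,000 SBE-bla HEK 293T cells incubated overnight before compound addition; 5 hr later the cleavable FRET substrate went on for 2 hr at room temperature, and fluorescence was read at two emissions.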

[14] = target: Thyrotropin-releasing hormone receptor (Homo sapiens) (UniProt P34981); test: qHTS assay to identify small molecule antagonists of the thyrotropin-releasing hormone receptor (TRHR) signaling pathway (AID 1346877; active = well fitted inhibition curve with a large enough effect in the repeat runs, not every such curve was filed as active; note: series mostly up to about 51 µM)
How it was run: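 Intracellular calcium fluorescence, read kinetically every second over 3 min, reports TRH-evoked signalling in HEK293 cells carrying TRHR. Test compounds were added 5 min ahead of a 1 nM TRH challenge.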

[15] = target: Thyrotropin-releasing hormone receptor (Homo sapiens) (UniProt P34981); test: qHTS assay to identify small molecule agonists of the thyrotropin-releasing hormone receptor (TRHR) signaling pathway (AID 1346891; calls by dose curve; note: series mostly up to about 58 µM)
How it was run: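 Screening of agonists relied on calcium signalling in HEK293 cells expressing human TRHR: dye loading 2 h at 37 °C preceded compound addition and a 3-min fluorescence time course.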

[16] = Human pregnane X receptor (PXR) small molecule agonists, qHTS cell viability counter screen (AID 1346977); note: nearly all actives have a fitted effect of over 50% in size; note: potency is the fitted concentration of half-maximal effect
How it was run: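 Tox21 qHTS format; PXR-Luc HepG2, 2,000/well, charcoal-stripped FBS 5%. Cpd exposure 24hr. Read: CellTiter-Fluor fluorescence, multiplexed with luciferase.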

[17] = qHTS assay to identify small molecule agonists or antagonists of the thyroid stimulating hormone receptor (TSHR) signaling pathway - wild type cell line counter screen (AID 1259384; calls by dose curve)
How it was run: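 Counter screen in untransfected Hek293: compounds (15-point titration, triplicate) plus phosphodiesterase inhibitor Ro20-1724 added after 18 h plating; 30 min RT. Intracellular cAMP via competitive d2/cryptate immunoassay, 1 h incubation.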

[18] = qHTS assay to identify small molecule agonists of the estrogen receptor alpha (ER-alpha) signaling pathway in the presence of an antagonist - cell viability counter screen (AID 1259386);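 note: cells exposed to compounds for 22 h at 37 °C before the viability read; nearly all actives have a fitted effect of over 30% in size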; note: potency is the fitted concentration of half-maximal effect
How it was run: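 VM7Luc4E2, stripped-serum pre-culture 5 d; 24hr plating; +ICI-182,780 10.0nM final; cpds 15 conc, 22hr, 37C/5% CO2; CellTiter-Fluor added at 21hr, fluorescence 1hr later.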

[19] = qHTS assay to identify small molecule agonists of the estrogen receptor beta (ER-beta) signaling pathway - cell viability counter screen (AID 1259380); note: nearly all actives have a fitted effect of over 30% in size
How it was run: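 HEK293T ER-beta-UAS-bla; 2% CS-FBS; 6 hr pre-plate, 16 hr cpd at 37C/5% CO2; LiveBLAzer read first, then CellTiter-Glo 30 min RT, luminescence.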

Measured: Potency

Estrogen receptor (Homo sapiens), sequence (P03372 whole entry, looked up): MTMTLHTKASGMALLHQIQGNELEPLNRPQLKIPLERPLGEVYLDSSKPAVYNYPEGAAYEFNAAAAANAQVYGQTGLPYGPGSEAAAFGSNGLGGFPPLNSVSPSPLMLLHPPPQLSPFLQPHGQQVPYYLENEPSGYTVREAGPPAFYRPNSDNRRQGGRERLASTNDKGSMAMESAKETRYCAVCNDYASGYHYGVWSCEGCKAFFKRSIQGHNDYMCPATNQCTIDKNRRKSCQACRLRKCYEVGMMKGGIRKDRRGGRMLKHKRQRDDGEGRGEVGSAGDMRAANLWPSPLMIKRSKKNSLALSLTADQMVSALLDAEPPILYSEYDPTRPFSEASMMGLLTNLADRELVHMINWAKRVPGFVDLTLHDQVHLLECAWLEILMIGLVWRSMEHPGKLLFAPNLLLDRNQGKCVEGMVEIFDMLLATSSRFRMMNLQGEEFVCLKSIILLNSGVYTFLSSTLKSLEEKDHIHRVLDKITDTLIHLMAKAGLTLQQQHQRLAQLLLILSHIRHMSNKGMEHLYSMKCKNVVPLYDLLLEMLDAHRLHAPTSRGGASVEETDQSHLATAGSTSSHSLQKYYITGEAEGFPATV
Progesterone receptor (Homo sapiens), sequence (P06401 whole entry, looked up): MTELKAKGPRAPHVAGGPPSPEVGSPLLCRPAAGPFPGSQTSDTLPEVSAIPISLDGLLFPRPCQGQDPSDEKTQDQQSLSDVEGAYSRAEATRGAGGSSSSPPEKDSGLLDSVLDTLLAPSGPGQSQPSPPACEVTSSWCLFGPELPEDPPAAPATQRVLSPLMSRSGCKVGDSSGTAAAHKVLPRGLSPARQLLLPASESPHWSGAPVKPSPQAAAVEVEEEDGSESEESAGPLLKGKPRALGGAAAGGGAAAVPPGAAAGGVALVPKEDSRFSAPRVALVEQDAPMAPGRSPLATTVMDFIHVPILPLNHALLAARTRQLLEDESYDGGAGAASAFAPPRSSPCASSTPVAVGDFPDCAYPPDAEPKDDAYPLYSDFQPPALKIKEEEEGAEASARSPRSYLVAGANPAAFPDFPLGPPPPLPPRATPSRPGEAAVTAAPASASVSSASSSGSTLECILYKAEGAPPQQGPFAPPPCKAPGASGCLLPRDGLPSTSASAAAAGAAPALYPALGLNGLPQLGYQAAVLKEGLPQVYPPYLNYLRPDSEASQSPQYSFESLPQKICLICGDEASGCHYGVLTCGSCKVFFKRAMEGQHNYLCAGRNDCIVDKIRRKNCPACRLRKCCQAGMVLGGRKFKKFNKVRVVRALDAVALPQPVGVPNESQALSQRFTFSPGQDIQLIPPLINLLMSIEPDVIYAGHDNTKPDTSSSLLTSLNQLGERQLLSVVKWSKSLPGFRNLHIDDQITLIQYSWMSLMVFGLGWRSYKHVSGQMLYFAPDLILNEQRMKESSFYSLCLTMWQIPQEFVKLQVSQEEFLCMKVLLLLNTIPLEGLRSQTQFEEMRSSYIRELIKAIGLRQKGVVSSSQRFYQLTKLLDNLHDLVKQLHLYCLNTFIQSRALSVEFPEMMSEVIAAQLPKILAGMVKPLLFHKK
Estrogen receptor beta (Homo sapiens), sequence (Q92731 whole entry, looked up): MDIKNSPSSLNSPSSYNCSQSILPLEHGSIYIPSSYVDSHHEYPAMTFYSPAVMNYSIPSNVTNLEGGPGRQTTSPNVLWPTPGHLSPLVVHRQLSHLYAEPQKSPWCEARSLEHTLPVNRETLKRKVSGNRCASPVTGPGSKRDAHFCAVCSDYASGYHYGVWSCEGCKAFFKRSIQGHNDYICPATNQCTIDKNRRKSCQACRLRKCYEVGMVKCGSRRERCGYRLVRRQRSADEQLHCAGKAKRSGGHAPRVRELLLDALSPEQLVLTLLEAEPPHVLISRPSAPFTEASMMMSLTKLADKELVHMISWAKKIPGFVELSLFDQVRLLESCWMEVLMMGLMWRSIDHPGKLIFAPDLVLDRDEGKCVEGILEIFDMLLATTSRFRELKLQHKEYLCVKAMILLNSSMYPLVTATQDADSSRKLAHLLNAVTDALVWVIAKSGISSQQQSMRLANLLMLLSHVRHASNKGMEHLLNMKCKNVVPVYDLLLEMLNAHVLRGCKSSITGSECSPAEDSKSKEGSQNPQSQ
Thyrotropin receptor (Homo sapiens), sequence (P16473 whole entry, looked up): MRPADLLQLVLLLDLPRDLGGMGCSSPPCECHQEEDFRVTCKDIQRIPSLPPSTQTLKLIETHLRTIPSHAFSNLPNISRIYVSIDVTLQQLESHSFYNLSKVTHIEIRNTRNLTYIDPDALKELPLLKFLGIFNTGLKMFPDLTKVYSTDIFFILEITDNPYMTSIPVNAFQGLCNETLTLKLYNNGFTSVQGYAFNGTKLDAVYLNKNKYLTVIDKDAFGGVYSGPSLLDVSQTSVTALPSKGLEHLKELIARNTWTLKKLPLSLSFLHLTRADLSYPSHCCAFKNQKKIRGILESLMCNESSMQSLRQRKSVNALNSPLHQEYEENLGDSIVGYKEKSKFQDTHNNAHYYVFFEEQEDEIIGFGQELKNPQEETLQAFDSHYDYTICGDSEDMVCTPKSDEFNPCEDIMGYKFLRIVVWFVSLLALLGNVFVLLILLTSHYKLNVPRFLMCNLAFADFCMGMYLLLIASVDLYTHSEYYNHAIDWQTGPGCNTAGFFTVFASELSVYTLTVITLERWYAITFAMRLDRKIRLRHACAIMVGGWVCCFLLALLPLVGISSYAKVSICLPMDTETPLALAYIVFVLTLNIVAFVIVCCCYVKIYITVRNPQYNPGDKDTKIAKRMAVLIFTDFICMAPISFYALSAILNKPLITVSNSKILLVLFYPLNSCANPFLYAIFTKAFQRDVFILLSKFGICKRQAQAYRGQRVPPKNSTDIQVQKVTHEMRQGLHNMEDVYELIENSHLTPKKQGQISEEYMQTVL
Thyrotropin-releasing hormone receptor (Homo sapiens), sequence (P34981 whole entry, looked up): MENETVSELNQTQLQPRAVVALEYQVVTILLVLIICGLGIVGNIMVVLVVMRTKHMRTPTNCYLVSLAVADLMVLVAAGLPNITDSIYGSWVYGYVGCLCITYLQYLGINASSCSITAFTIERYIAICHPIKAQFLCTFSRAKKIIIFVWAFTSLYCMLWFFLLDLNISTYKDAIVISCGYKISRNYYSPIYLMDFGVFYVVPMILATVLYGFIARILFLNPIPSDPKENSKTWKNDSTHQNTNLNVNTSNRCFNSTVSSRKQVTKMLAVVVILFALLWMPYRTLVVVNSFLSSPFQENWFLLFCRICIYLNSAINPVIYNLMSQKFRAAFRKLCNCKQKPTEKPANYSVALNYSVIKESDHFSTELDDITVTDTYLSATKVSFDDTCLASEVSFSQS

O=C(O)C(F)(F)C(F)(F)C(F)(F)C(F)(F)C(F)(F)F
not listed: [17] | [18] | [19]
inactive: all other assays above

O=C(CCl)CCl
active: [3] 63.4 µM and 48.6 µM
not listed: [9] | [19]
inactive: all other assays above

C[C@H]1[C@@H]2Cc3ccc(O)cc3[C@@]1(C)CCN2C
not listed: [5] | [9] | [16] | [19]
inactive: all other assays above

NC(=S)c1c(Cl)cccc1Cl
not listed: [7] | [8] | [14] | [15] | [19]
inactive: all other assays above

Nc1cc(Cl)cc(C(=O)O)c1Cl
not listed: [5] | [6] | [17]
inactive: all other assays above

CON(C)C(=O)Nc1ccc(Cl)cc1
not listed: [8] | [9] | [12] | [14] | [15] | [19]
inactive: all other assays above

O=C(N/N=C/c1ccc([N+](=O)[O-])o1)c1cc([N+](=O)[O-])cc([N+](=O)[O-])c1O
active: [3] 11.9 µM | [18] 21.1 µM | [16] 21.1 µM
not listed: [5] | [9]
inactive: all other assays above

Cc1ccc(N)c(C)c1
not listed: [5] | [6] | [17] | [18]
inactive: all other assays above
